± gives the standard deviation.
Tested on: MILI (PIWIL2) piRISC loaded with piRNA #1 (26 nt)
Assay: pre-steady-state target cleavage rate (min^-1); guide: piRNA #1 5'p-UGAGGUAGUAGGUUGUAUAGUAUCCA; MIWI and MILI are mouse PIWI proteins and EfPiwi is from a freshwater sponge; tags in brackets are library labels; higher = faster piRNA-guided slicing of the target
Settings: auxiliary factor: 500 nM mouse GTSF1
Outline: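 A burst-and-steady-state fit was used to obtain the pre-steady-state cleavage rate. The input data were sequencing reads of uncleaved targets, normalised to depth and to weakly complementary targets, from a […] transcribed, DNA-blocked target RNA library mixed with 1 nM active affinity-purified piRISC holding one synthetic guide, with or without 500 nM GTSF1 partner protein, in HEPES–potassium acetate buffer at 33 °C for 0–8 or 0–960 min. Three trials were pooled and k3 was capped at 0.0001 min^-1.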
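Further: 1 nM active piRISC with 0.1 nM target library at 33 °C single turnover.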

Sequence	pre-steady-state target cleavage rate
GGAGUGGAUACUUUAGAACCUACUACCUCA	0.116 ± 0.0096
GGAGACCUAUGAAUACUAGCUACUACCUCA	0.00307 ± 0.002
GGAGAGGAUACUAUAGUACCUACUACCUCA	0.159 ± 0.012
GGAGACCUAUCUUAACAACCUACUACCUCA	0.0183 ± 0.0045
GGAGACCUAACUAUUGUACCUACUACCUCA	0.00477 ± 0.0036
GGAGACCUAUGAUAUGUACCUACUAGCACA	< 0.0001
GGAGACCUAUCUAUCAACCUACUACCUCA	0.0205 ± 0.0047
GGAGACCAUACAAUACAACCUAGUACCUCA	0.0587 ± 0.011
GGAGACCUAUGAUAUCAAGCUACUACCUCA	0.00559 ± 0.0019
GGAGACGAUACUAUACUACCUACUAGCUCA	0.124 ± 0.018
GGAGACCUAUGUAUUGAACCUACUACCUCA	0.00285 ± 0.0015
GGAGACCUAACUAUACAAGCUUCUACCUCA	0.0324 ± 0.01
GGAGUGGAUUCUUUACAACCUACUACCUCA	0.16 ± 0.0093
GGAGACCUAACUAUACAAUCUACUACCUCA	0.0713 ± 0.012
GGAGACCUAUGAUAACAAGCUACUACCACA	0.0117 ± 0.0047
GGAGACCUAUCUAUACAACGUACUAGCUCA	0.00553 ± 0.0029

— the supplement of paper PMC10338343
